Among the data in PubChem BioAssay AID2417 (National Center for Advancing Translational Sciences (NCATS), 2010) are activity change (PNC), negative = inhibition values, retold here.

Each structure is given as a SMILES string. Among all 140,000 compounds or so, about 4,300 (3.1%) were called active. Another 21% or so got no clear call; they are omitted. Many of the other results were omitted from the sample, so actives are more common in it than they were. Values without a mark were called inactive.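 The calls were made as follows: active = readout at or below -70, meaning at least 70% loss of cells showing the perinucleolar compartment, a nuclear body marking cancer cells; inconclusive = readout between -30 and a set limit; inactive = the rest.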

The nature of the test: High Content Assay for Compounds that inhibit the Assembly of the Perinucleolar Compartment.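 Also: plate controls were DMSO wells for no effect and camptothecin positive control wells for full effect.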 To be noted: PC3M PTB-GFP, PNC prevalence imaging, 16 h; at 10 µM; hits give low values. In outline:
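PC3M cells stably expressing PTB-GFP, 750–1000 cells/well, treated 16 h at 37 °C with compound (23 nl of library stock), in duplicate. After paraformaldehyde fixation and Hoechst stain, imaged at 20x; PNC prevalence scored by image analysis.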
On to `CC(Sc1cccc[n+]1[O-])C(=O)Nc1cccc(S(=O)(=O)N2CCOCC2)c1` (stereo unspecified), for which the activity change (PNC), negative = inhibition is -7.27%.
To `Cc1cc(NS(=O)(=O)c2ccc(NC(=S)NC(=O)c3ccc(F)cc3Cl)cc2)no1` belongs -22%; to `CC(=O)Nc1ccc(SCC(=O)Nc2ccccc2Oc2ccccc2)cc1`, -10.5%.
To `CCOC(=O)c1ccc(NC(=O)CSc2nnc(COc3ccccc3OC)n2C)cc1` belongs -83.9% (active); to `Cc1ccc(NC(=O)CSCC(=O)NC2CCCCC2)cc1`, 13.8%; to `O=c1c2sccc2nc(SCc2cc(=O)n3ccccc3n2)n1-c1ccc(Br)cc1`, 0.678%.
With `CCn1c(C(C)NC(=O)c2ccc(C)cc2)n[nH]c1=S` (stereo unspecified), the activity change (PNC), negative = inhibition was 8.92%.
For the compound `Cc1c(NC(=O)Nc2ccccc2Cl)sc(=S)n1C`, the activity change (PNC), negative = inhibition was -119% (active).
Under `O=C(Nc1cccc(S(=O)(=O)N2CCCCC2)c1)c1ccc2c(c1)OCO2` stands -20.4%.
To `O=C1NC(=Nc2ccc(Cl)cc2)SC1Cc1cccc(Cl)c1Cl` (stereo unspecified) belongs 66.6%; to `CC(=O)NNC1=Nc2ccccc2N(C)C(C)C1` (stereo unspecified), 41.2%; to `Cc1ccc(OCc2nnc(NC(=O)OCC(C)C)s2)cc1`, 26.9%.
Under `COc1ccc(-c2c(C(C)=O)c(C)nc3sc4c(=O)n(-c5ccc(C)cc5)nnc4c23)cc1` stands -106% (active); under `COc1ccc(C)cc1NC(=O)C(Sc1ccccc1)c1ccccc1` (stereo unspecified), -2.98%.
As for `Cc1cccc(C(=O)NCC(=O)OCC(=O)N2CC3(C)CC2CC(C)(C)C3)c1` (stereo unspecified), the activity change (PNC), negative = inhibition was -3.76%.
With `CCNS(=O)(=O)c1ccc(NC(=O)c2cncc(Br)c2)cc1`, the activity change (PNC), negative = inhibition was 6.83%.
Turning to `CCOC(=O)c1c(NC(=O)c2ccc(N3CCOCC3)c([N+](=O)[O-])c2)sc(C)c1C`, the activity change (PNC), negative = inhibition is 28.7%.
Consider `O=C(COc1ccc(Cl)cc1)N1CCN(S(=O)(=O)c2ccc(Cl)cc2)CC1`, for which the activity change (PNC), negative = inhibition is -28.2%.
Under `Cc1ccc(C2=NN(C(=O)CSc3nc(N)cc(N)n3)C(c3ccco3)C2)cc1` (stereo unspecified) stands -113% (active); under `Cc1cccc2cc(CN(C(=O)c3cccs3)c3ccccc3)c(=O)[nH]c12`, 29.9%.
To `CC(C)(C)NC(=O)c1cccc(NC(=O)Cc2ccc(Br)cc2)c1` belongs -14.3%.
Under `CCS(=O)(=O)Nc1cccc(-c2cc(-c3ccccc3)c3cc(C)ccc3n2)c1` stands 81.5%; under `COc1ccc(S(=O)(=O)Nc2ccc(S(=O)(=O)N3CCCCC3)cc2)cc1OC`, -88.7% (active); under `O=C(c1cc(Cl)cc(Cl)c1)N1CCC(=O)N(C(COCc2ccccc2)Cc2ccccc2)CC1` (stereo unspecified), 27.5%.
As to `COc1cc(NC(=O)c2ccccc2NS(=O)(=O)c2ccc(Cl)s2)cc(OC)c1`, the activity change (PNC), negative = inhibition is -4.27%.
Under `COc1cc(C2C(C(=O)Nc3ccccc3OC)=C(C)Nc3ncnn32)ccc1O` (stereo unspecified) stands 17.6%; under `COc1ccc(C2SCCN2S(=O)(=O)c2ccccc2)cc1OC` (stereo unspecified), -9.05%; under `CCOC(=O)c1[nH]c2c(c1-c1ccccc1)C(=O)CC(c1ccc(Cl)cc1)C2` (stereo unspecified), 35.7%.
On to `CCC(C)(C)NC(=O)C(c1cccn1C)N(Cc1ccc(C)cc1)C(=O)Cn1nnc2ccccc21` (stereo unspecified), for which the activity change (PNC), negative = inhibition is 27.9%.
To `Cc1ccc(NC(=O)NC(=O)N(C2CCCCC2)S(=O)(=O)c2ccccc2)cc1` belongs 8.69%; to `CCCCCCCCCOC1OC(CO)C(O)C(O)C1NC(C)=O` (stereo unspecified), -8.39%; to `CCCCn1c(SCC(=O)N2CCC(C(=O)OCC)CC2)nc2cc(S(N)(=O)=O)ccc21`, -100% (active).
Regarding `CCCCCOc1ccc(/C=C/C(=O)NCCc2nc3ccccc3[nH]2)cc1OC`, the activity change (PNC), negative = inhibition was 37%.
With `CCOC(=O)NN1C(=O)c2ccccc2NC1c1ccccc1O` (stereo unspecified), the activity change (PNC), negative = inhibition is 19.7%.
Regarding `COC(=O)C(C)N(C#N)c1nc(C)nc(C)n1` (stereo unspecified), the activity change (PNC), negative = inhibition was 10.7%.
Consider `O=C(NCCNc1ccc([N+](=O)[O-])cc1)c1cccc2c(Br)cccc12`, for which the activity change (PNC), negative = inhibition was -86.3% (active).
Under `Cc1ccc(O)c(CNc2nc3ccccc3n2C)c1` stands -1.77%.
To `Nc1ccc(C(=O)OCC(=O)NC2CCCc3ccccc32)cc1[N+](=O)[O-]` (stereo unspecified) belongs -26.5%; to `COC(=O)c1ccc(NCC(=O)c2ccccc2)cc1`, -26.4%; to `CN1/C(=C\C(=O)c2cccnc2Cl)C(C)(C)c2ccccc21`, 78%.
Under `Cc1ccc(C2C3=C(Nc4[nH]n(-c5ccccc5)c(=O)c42)c2ccccc2C3=O)cc1` (stereo unspecified) stands -4.45%; under `CCOC(=O)C(NC(=O)CC(C)C)(Nc1sc2c(c1C(N)=O)CCCC2)C(F)(F)F` (stereo unspecified), 0.0946%.
As for `COc1ccnc(Oc2ccccc2)n1`, the activity change (PNC), negative = inhibition was -12.4%.
For `Cn1nnnc1SCC(=O)N1CCN(C(c2ccccc2)c2ccccc2)CC1`, the activity change (PNC), negative = inhibition was -100% (active).
Take `C/C(=N\NC(=O)c1ccc(NS(=O)(=O)c2cccs2)cc1)c1ccc2ccccc2c1`: the activity change (PNC), negative = inhibition is 3.73%.
Consider `COC(=O)c1ccc2c(c1)S(=O)(=O)NC(=NCCCN1CCOCC1)S2`, for which the activity change (PNC), negative = inhibition is -119% (active).
